# Data from PMC5540273 (PLoS ONE, 2017).
# Legend:
# Conditions in all cases: concentration: 1 μM, replicates: in singlicate; n = 1
# [1] = system: CSF1R-autoinhibited
# [2] = system: CSF1R
# [3] = system: CSK
# [4] = system: CSNK1A1L
# [5] = system: CSNK1A1
# [6] = system: CSNK1D
# [7] = system: CSNK1E
# [8] = system: CSNK1G1
# [9] = system: CSNK1G2
# [10] = system: CSNK1G3
# [11] = system: CSNK2A1
# [12] = system: CSNK2A2
# [13] = system: T1, CTK
# T1 construct: gene MATK
# [14] = system: DAPK1
# [15] = system: DAPK2
# [16] = system: DAPK3
# [17] = system: T2, DCAMKL1
# T2 construct: gene DCLK1
# [18] = system: T3, DCAMKL2
# T3 construct: gene DCLK2
# [19] = system: T4, DCAMKL3
# T4 construct: gene DCLK3
# [20] = system: DDR1
# 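Note: KINOMEscan kinase panel screen.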
SMILES,%Inh [1] [%],%Inh [2] [%],%Inh [3] [%],%Inh [4] [%],%Inh [5] [%],%Inh [6] [%],%Inh [7] [%],%Inh [8] [%],%Inh [9] [%],%Inh [10] [%],%Inh [11] [%],%Inh [12] [%],%Inh [13] [%],%Inh [14] [%],%Inh [15] [%],%Inh [16] [%],%Inh [17] [%],%Inh [18] [%],%Inh [19] [%],%Inh [20] [%]
COc1ccc(Nc2nccc(N3CCC(NC(=O)Nc4ccc5c(c4)OCO5)C3)n2)cc1 (stereo not shown) [GSK1379745],16,0,0,24,0,83,22,1,2,16,5,0,0,26,14,17,0,14,0,15
Cl.c1ccc(Cn2ccc3cc(Nc4ncnc5ccccc45)ccc32)cc1 [GW275568],0,55,20,0,0,26,55,15,0,22,4,19,0,21,7,30,22,10,2,8
COc1cc2ncnc(Nc3ccc(OCc4ccccc4Br)c(Cl)c3)c2cc1OC.Cl [GI261590],10,7,7,0,0,24,24,0,0,27,0,0,0,0,0,17,14,0,21,0
Cl.Fc1ccccc1COc1ccc(Nc2ncnc3ccc(-c4nnc(C(F)(F)F)o4)cc23)cc1Cl [GW424170],0,6,0,0,0,5,22,0,0,30,0,15,0,0,0,5,10,1,7,6
COc1ccc(NC(=O)c2ccc(-c3cc(-c4nnc(C)o4)ccc3C)cc2)cc1 [GW595885],7,14,0,5,0,0,0,0,0,14,0,11,0,0,0,13,8,0,2,13
C[C@@H]1CCN(C(=O)CO)C[C@@H]1N(C)c1ncnc2[nH]ccc12,19,8,21,0,33,6,0,0,0,10,0,0,14,2,7,10,6,0,90,0
CSc1nn2c(=O)cc(N3CCOCC3)nc2n1Cc1cccc(Cl)c1Cl [GSK2347225],0,4,0,32,0,13,87,6,0,33,5,33,0,14,5,24,29,0,3,17
Cl.O=S(=O)(c1cccc(F)c1)c1ccc(Nc2ncnc3cc(Br)sc23)cc1Cl [GSK306886],0,8,30,0,0,36,22,0,0,33,0,37,0,8,0,47,6,0,9,2
CS(=O)(=O)CCNCc1nc(-c2ccc3ncnc(Nc4ccc(OCc5cccc(F)c5)c(Cl)c4)c3c2)cs1.Cl [GW583340],0,8,12,0,0,4,45,17,0,24,2,17,0,25,0,6,16,0,0,4
CCc1nc(-c2cccc(C)c2)c(-c2ccnc(NC(=O)c3ccccc3)c2)s1,11,11,1,39,81,89,82,0,3,0,12,29,0,23,0,0,11,6,0,0
CC(C)(C)OC(=O)NC1CCCN(c2cc(-c3ccc4c(N)n[nH]c4c3)nc(N)n2)C1 (stereo not shown) [GSK2286096],0,10,0,0,0,5,18,24,0,24,0,5,0,18,0,12,10,0,0,0
